This passage reports inhibition results from PubChem BioAssay.

In general, inhibition refers to the drop in the measured response relative to a control, in per cent.

Assay [1] concerns the target Nuclear receptor coactivator 3 (Homo sapiens) (UniProt Q9Y6Q9). Put plainly: NCOA3 GAL4-fusion reporter inhibition – cell-based, luminescence, quadruplicate, confirmation (AID 588792;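 active = mean inhibition over 43.08%, the solvent-only control mean plus 3 SD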;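 note: 0% = DMSO treated cells and 100% = gossypol at 36 µM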). The note with it: HEK293 GAL4-SRC3 luciferase reporter, at 3.6 µM, hits give high values. In general terms: A reporter such as luciferase makes a cellular process visible.
Assay [2] concerns transactivating tegument protein VP16 (Human herpesvirus 1), Gal4-VP16 luciferase reporter. Nature of the assay: repression of VP16-driven luciferase reporter – cell-based, luminescence, high throughput, counter-screen for SRC3 inhibitor project (AID 588794; in the data active = inhibition above about 30%). The note with it: mammalian cells, at 3.6 µM, hits give high values.
Assay [3] has as its target Nuclear receptor coactivator 1 (Homo sapiens) (UniProt Q15788). Put plainly: NCOA1 GAL4-fusion reporter inhibition – cell-based, luminescence, quadruplicate, confirmation (AID 588820;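 active = mean inhibition above 46.68%, the untreated control wells mean plus 3 SD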;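 note: 0% = DMSO wells and 100% = gossypol 36 µM treated wells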). The following applies: HEK293 GAL4-SRC1 luciferase reporter, at 3.6 µM, hits give high values.
Assay [4] in a line: repression of VP16-driven luciferase reporter – cell-based, luminescence, high throughput, counter-screen for SRC1 inhibitor project (AID 588824; in the data active = inhibition above about 25%). The following applies: cell-based VP16 transactivation luciferase luminescence; at 3.6 µM; hits give high values.
The nature of assay [5]: StAR promoter reporter inhibitors, counter-screen for LRH-1 inverse agonist project, cell-based, luminescence, high throughput (AID 651611; in the data active = inhibition above about 28%). The note with it: StAR promoter luciferase reporter counterscreen, at 3.6 µM, hits give high values.
Assay [6] addresses Nuclear receptor subfamily 5 group A member 2 (Homo sapiens) (UniProt O00482). Nature of the assay: NR5A2 activity suppression in reporter cells – cell-based, luminescence, confirmation (AID 651613; in the data active = inhibition above about 42%;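 note: HEK293T cells co-transfected with LRH-1 and StAR promoter luciferase reporter; 0% = vehicle wells and 100% = parental cells lacking receptor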). The following applies: cell-based LRH-1 luciferase reporter, inverse agonism; at 3.6 µM; hits give high values.
The target of assay [7] is Steroidogenic factor 1 (Homo sapiens) (UniProt Q13285). Nature of the assay: inverse agonism at SF1 nuclear receptor – cell-based, luminescence, high throughput, counter-screen for LRH-1 inverse agonist project (AID 651614; in the data active = inhibition above about 44%;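 note: cells cotransfected with StAR promoter reporter and SF1 expression vector; 0% = vehicle on cells with receptor and 100% = vehicle on cells lacking receptor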). The following applies: cell-based SF1 luciferase reporter, at 3.6 µM, hits give high values. On the technique in general: The purpose of a counterscreen is to sort out artefacts and off-target activity.

A short description of assay [8]: compounds suppressing VP16-driven luciferase signal – cell-based, luminescence, high throughput, counter-screen for LRH-1 inverse agonist project (AID 651615). The note with it: Gal4-VP16 luciferase reporter cells, at 3.6 µM, hits give high values.

A number with no mark means an inactive call. Calls of active or inactive are those of the source. Cut-off read from the data, not from the text of the source, unless noted: active = inhibition above about 33%; inactive = the rest.

Sequence of Steroidogenic factor 1 (Homo sapiens) (Q13285 whole entry, looked up): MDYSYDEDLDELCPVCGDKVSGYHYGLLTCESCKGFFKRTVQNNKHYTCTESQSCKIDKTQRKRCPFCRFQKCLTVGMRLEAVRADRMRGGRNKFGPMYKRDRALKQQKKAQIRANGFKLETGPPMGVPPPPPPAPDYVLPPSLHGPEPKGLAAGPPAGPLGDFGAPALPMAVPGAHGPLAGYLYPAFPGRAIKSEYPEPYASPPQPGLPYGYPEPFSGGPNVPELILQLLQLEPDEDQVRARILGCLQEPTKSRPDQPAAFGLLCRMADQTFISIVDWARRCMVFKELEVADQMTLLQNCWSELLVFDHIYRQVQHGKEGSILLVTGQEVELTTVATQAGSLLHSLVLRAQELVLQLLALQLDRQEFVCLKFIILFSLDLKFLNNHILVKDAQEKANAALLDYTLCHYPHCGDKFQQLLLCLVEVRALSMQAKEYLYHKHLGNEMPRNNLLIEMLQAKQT
Sequence of Nuclear receptor coactivator 1 (Homo sapiens) (Q15788 whole entry, looked up, the tested form may be a part): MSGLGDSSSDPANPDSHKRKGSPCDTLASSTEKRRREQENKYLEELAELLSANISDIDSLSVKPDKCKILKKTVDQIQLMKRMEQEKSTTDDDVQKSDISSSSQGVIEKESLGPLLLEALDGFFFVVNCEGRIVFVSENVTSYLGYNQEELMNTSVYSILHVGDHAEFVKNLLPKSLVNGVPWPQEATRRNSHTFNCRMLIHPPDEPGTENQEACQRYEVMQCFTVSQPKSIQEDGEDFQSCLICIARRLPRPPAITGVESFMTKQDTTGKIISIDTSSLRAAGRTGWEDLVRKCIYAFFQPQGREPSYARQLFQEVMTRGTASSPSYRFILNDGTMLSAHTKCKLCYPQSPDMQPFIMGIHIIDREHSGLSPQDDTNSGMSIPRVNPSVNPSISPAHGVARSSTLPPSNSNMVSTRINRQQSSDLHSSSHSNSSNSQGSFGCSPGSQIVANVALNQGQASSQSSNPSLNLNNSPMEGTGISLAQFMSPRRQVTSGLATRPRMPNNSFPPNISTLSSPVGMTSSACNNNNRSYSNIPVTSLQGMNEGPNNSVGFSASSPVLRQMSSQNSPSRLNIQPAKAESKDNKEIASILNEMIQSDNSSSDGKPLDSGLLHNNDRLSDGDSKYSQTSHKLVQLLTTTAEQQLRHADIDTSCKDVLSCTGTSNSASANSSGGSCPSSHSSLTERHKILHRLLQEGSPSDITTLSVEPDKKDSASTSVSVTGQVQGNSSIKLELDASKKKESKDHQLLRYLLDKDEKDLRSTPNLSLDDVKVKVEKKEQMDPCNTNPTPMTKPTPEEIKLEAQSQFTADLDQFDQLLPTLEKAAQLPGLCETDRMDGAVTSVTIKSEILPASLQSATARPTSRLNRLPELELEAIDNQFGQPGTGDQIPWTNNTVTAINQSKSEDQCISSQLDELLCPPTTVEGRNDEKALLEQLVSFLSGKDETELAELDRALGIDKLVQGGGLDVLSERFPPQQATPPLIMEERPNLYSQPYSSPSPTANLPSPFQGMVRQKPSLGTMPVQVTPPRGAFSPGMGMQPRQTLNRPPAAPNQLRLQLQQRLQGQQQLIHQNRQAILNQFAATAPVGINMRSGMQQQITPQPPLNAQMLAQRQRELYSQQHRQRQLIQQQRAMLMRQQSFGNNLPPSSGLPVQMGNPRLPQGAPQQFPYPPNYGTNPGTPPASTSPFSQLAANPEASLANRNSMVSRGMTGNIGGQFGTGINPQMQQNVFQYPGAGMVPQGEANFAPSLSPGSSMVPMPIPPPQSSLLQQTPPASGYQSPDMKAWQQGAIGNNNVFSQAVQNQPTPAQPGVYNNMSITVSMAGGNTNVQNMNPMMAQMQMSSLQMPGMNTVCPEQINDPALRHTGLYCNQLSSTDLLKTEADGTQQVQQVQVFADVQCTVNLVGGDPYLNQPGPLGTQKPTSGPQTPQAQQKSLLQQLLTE
Sequence of Nuclear receptor subfamily 5 group A member 2 (Homo sapiens) (O00482 whole entry, looked up): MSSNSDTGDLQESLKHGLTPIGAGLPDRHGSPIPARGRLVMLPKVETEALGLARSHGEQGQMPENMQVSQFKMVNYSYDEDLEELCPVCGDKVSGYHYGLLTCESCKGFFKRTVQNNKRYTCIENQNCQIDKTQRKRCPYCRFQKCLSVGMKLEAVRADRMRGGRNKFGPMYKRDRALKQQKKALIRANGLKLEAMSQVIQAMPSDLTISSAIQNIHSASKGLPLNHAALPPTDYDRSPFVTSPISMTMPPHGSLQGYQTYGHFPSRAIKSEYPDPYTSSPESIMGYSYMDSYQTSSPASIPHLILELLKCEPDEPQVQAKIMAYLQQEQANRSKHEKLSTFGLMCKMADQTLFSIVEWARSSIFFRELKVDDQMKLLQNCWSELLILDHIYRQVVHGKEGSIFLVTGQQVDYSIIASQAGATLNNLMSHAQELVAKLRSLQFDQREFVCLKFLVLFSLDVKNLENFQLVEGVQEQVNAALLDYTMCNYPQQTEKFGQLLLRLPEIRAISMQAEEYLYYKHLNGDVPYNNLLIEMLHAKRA
Sequence of Nuclear receptor coactivator 3 (Homo sapiens) (Q9Y6Q9 whole entry, looked up, the tested form may be a part): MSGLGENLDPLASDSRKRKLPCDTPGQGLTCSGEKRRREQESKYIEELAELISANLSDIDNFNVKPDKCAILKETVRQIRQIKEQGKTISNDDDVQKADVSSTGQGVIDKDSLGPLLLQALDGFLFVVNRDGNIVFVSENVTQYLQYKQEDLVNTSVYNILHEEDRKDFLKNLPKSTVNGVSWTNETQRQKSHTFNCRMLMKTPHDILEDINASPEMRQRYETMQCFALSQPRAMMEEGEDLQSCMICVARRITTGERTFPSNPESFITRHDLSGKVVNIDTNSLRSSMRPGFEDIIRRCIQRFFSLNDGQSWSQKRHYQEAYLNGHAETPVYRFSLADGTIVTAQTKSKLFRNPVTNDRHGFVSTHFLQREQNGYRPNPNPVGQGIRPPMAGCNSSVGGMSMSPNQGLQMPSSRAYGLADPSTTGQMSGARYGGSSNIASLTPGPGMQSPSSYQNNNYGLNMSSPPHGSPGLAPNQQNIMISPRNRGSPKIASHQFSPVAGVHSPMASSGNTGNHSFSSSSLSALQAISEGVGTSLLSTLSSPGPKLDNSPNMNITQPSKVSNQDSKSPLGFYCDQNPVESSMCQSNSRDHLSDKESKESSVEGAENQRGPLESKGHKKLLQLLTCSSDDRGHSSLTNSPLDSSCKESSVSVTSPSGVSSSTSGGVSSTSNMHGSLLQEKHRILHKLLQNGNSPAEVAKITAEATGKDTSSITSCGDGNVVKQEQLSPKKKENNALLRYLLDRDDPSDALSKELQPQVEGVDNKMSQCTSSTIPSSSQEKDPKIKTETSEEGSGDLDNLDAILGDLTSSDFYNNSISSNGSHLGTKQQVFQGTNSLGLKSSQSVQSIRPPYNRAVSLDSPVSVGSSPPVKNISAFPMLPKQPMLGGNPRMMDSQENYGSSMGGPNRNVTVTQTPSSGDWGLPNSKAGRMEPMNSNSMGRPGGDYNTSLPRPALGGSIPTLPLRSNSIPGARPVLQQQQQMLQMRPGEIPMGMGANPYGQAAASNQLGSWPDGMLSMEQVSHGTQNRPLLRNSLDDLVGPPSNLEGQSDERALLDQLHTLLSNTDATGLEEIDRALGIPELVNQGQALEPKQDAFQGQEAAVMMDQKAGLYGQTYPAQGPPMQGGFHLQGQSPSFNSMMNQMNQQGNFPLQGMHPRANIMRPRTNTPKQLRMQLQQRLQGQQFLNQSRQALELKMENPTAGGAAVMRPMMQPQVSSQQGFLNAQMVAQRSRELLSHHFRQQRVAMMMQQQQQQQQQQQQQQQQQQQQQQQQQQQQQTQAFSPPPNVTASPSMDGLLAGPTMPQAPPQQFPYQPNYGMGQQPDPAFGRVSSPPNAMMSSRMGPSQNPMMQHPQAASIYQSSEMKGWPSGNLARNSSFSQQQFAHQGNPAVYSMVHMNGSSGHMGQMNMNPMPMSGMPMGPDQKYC

Turning to `Brc1ccc2c(c1)CN1CCCC1=N2`, the inhibition in assay [1] is 15.1%; in assay [2], 31.6% (active); in assay [3] it was 9.34%; in assay [4] it was 28% (active); in assay [5], 30.9% (active); in assay [6] it was 42.2% (active). Further, the inhibition in assay [7] was 30.6%; in assay [8] it was 42.4% (active).
Consider `O=C(N/N=C/c1ccc[nH]1)c1ccc(COc2cccc3cccnc23)cc1`, for which the inhibition in assay [1] was 83% (active); in assay [2] it was 71.8% (active); in assay [3] it was 0.58%; in assay [4], 66.5% (active); in assay [5], 86% (active); in assay [6] it was 109% (active). Besides, the values for the inhibition in assay [7] and in assay [8] were 96.3% (active) and 88.4% (active), respectively.
`O=C(/C=C/c1ccc(O)cc1)c1ccc(NC2=C(N3CCCCC3)C(=O)c3ccccc3C2=O)cc1`: the inhibition in assay [1] is 33.2%; in assay [2] it was 26.1%; in assay [3] it was 22.5%; in assay [4], 36.1% (active); in assay [5], -1.86%; in assay [6], 76.3% (active). The values for the inhibition in assay [7] and in assay [8] were 17.3% and 67.4% (active), respectively.
Regarding `Cc1ccc2nc(NC(=O)CSCC(=O)OCC(=O)c3ccccc3)sc2c1`, the inhibition in assay [1] was 46.5% (active); in assay [2] it was 39% (active); in assay [3], 7.46%; in assay [4], 30.5% (active); in assay [5] it was 19.2%; in assay [6] it was 52.4% (active). The inhibition in assay [7] is 39.6%; in assay [8], 32.6% (active).
On to `COCCn1c(C)cc(C2=NNC(=Nc3ccccc3)SC2)c1C`, for which the inhibition is -62.4% in assay [1]; -40.8% in assay [2]; -119% in assay [3]; -64% in assay [4]; -73.4% in assay [5]; -77.6% in assay [6]. In addition, the figures for the inhibition in assay [7] and in assay [8] were -67.8% and -136%, respectively.
For the molecule `Cc1ccc2ccc3cccnc3c2n1`, the inhibition was -1.81% in assay [1]; 18.9% in assay [2]; 12% in assay [3]; 24.6% in assay [4]; 30.6% (active) in assay [5]; 50.2% (active) in assay [6]. The inhibition was 54.5% (active) in assay [7] and 37.3% (active) in assay [8].
For `COc1ccccc1C(=O)Nc1nc2ccccc2s1`, the inhibition in assay [1] is 85.4% (active); in assay [2], 79.6% (active); in assay [3], 56.6% (active); in assay [4], 71% (active); in assay [5] it was 85.9% (active); in assay [6], 86.4% (active). Moreover, the figures for the inhibition in assay [7] and in assay [8] were 88% (active) and 75.6% (active), respectively.
`COc1cccc(/C=N/NC(=O)c2ccc(-c3ccccc3)cc2)c1O`: the inhibition in assay [1] was 28.9%; in assay [2] it was 39.8% (active); in assay [3], 37.3%; in assay [4] it was 40.6% (active); in assay [5], 48.9% (active); in assay [6] it was 81% (active). The figures for the inhibition in assay [7] and in assay [8] were 36.4% and 80.1% (active), respectively.
As for `O=C1[C@@H]2Cc3c([nH]c4ccccc34)C(c3ccc([N+](=O)[O-])cc3)N2C(=O)CN1C1CC1` (some centres undefined), the inhibition is 63.7% (active) in assay [1]; 64% (active) in assay [2]; 62.3% (active) in assay [3]; 62.6% (active) in assay [4]; 60.7% (active) in assay [5]; 67.9% (active) in assay [6]. Further, the figures for the inhibition in assay [7] and in assay [8] were 71.4% (active) and 75.7% (active), respectively.
For `N=c1c2c(-c3ccccc3)c(-c3ccccc3)n(Cc3ccccc3)c2ncn1CCO`, the inhibition in assay [1] is 26.6%; in assay [2] it was 61% (active); in assay [3] it was 39.8%; in assay [4], 57.8% (active); in assay [5], 57.2% (active); in assay [6], 71.5% (active). Further, the inhibition in assay [7] is 73.1% (active); in assay [8], 77.4% (active).
Consider `CN(C)c1ccc(C=c2c3ccccc3n3c2c2c([n+]3C)CCCC2)cc1`, for which the inhibition was 75.3% (active) in assay [1]; 81.7% (active) in assay [2]; 55.7% (active) in assay [3]; 81.8% (active) in assay [4]; 79% (active) in assay [5]; 110% (active) in assay [6]. The figures for the inhibition in assay [7] and in assay [8] were 94.3% (active) and 94.7% (active), respectively.
With `OCC1OC(n2cnc3c(NCc4ccccc4O)ncnc32)C(O)C1O` (centres undefined), the inhibition in assay [1] is 81% (active); in assay [2], 82.1% (active); in assay [3] it was 45.3%; in assay [4] it was 80% (active); in assay [5], 87.5% (active); in assay [6], 102% (active). Also, the inhibition in assay [7] was 90.3% (active); in assay [8] it was 86.1% (active).
On to `CCCCCCCCCn1c2c(c(=N)c3c1CCC3)CCCC2`, for which the inhibition in assay [1] is 87.2% (active); in assay [2] it was 90.4% (active); in assay [3], 65.6% (active); in assay [4], 85.3% (active); in assay [5] it was 83.7% (active); in assay [6] it was 111% (active). For the same molecule, the inhibition was 95.6% (active) in assay [7] and 94.6% (active) in assay [8].
With `Cc1ccc(S(=O)(=O)Nc2ccccc2C(=O)Nc2nc(-c3ccc(F)cc3)cs2)cc1`, the inhibition in assay [1] was 20.7%; in assay [2], 27.8%; in assay [3] it was 20.1%; in assay [4] it was 37% (active); in assay [5], 42.1% (active); in assay [6], 82.7% (active). Further, the inhibition in assay [7] was 80.3% (active); in assay [8], 72.4% (active).
`C#CC[N+](C)(C)CCCCCCCCCCCC`: the inhibition is 29.2% in assay [1]; 45.9% (active) in assay [2]; 33.4% in assay [3]; 36.6% (active) in assay [4]; 29.7% (active) in assay [5]; 64.7% (active) in assay [6]. Also, the inhibition was 65.8% (active) in assay [7] and 59.8% (active) in assay [8].
In the case of `N=c1c2c(n(Cc3ccc(F)cc3)c3c1CCC3)CCCC2`, the inhibition is 27.9% in assay [1]; 61.5% (active) in assay [2]; 13.6% in assay [3]; 48% (active) in assay [4]; 41.4% (active) in assay [5]; 101% (active) in assay [6]. Further, the inhibition in assay [7] was 70.9% (active); in assay [8], 61.2% (active).
As to `CC(C)(C)c1ccc(/C=N/Nc2ccc(C(=O)O)cc2)cc1`, the inhibition in assay [1] was 28.4%; in assay [2], 32.6% (active); in assay [3] it was 13.3%; in assay [4], 13.9%; in assay [5] it was -5.93%; in assay [6], -189%. Besides, the inhibition in assay [7] is -79.9%; in assay [8], -20.1%.
For `COc1ccccc1-[n+]1c(C)cc(/C=C2\Sc3ccccc3N2C)cc1C`, the inhibition in assay [1] is 81.9% (active); in assay [2] it was 85.2% (active); in assay [3], 8.54%; in assay [4] it was 79.1% (active); in assay [5], 38.9% (active); in assay [6] it was 104% (active). The inhibition was 83.3% (active) in assay [7] and 91% (active) in assay [8].
